Experimental findings from PubChem BioAssay (NCI) are described below.

SMILES strings stand for the structures. Compounds without any hit were thinned out: in the full panel of roughly 83,000, 20% have a hit.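 Interpretation: 100, growth as untreated; towards 0, rising growth inhibition; 0, no net growth; 0 to -100, cell death. Compounds scoring below 10 were considered active.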 Values without a mark were called inactive. Active and inactive are the calls of the source.

Test systems include NCI-H23 lung; NCI-H226 lung; NCI-H322M lung; HOP-62 NSCLC; NCI-H522 lung; A549/ATCC NSCLC; 786-0 renal; COLO 205 colon; DU-145 prostate.
Common to all, as to test: NCI-60 one-dose screen, 48 h (100 = growth as untreated, 0 = no growth, -100 = all killed)
Conditions in all cases: 10 µM

`O=C(N/N=C/c1cc2ccccc2c2ccccc12)c1cc(O)c(O)c(O)c1`: the growth was 70.2% with NCI-H23 lung; 95.6% with NCI-H226 lung; 74.6% in the experiment with NCI-H322M lung; 54.5% with HOP-62 NSCLC; -41.3% (active) in the experiment on NCI-H522 lung; 94.4% with A549/ATCC NSCLC. The results for the growth with 786-0 renal, with COLO 205 colon and with DU-145 prostate were 82.6%, 72.7% and 75.8%, respectively.
`CCCCCCN1C(=O)C2=C(c3ccc(Cl)cc3)Nc3c(c(C)nn3-c3ccccc3)C2c2ccccc21` (stereo unspecified): the growth is 98.6% in the experiment on NCI-H23 lung; 77.5% with NCI-H226 lung; 90.5% in the experiment with NCI-H322M lung; 96.8% with HOP-62 NSCLC; 80.7% in the experiment with NCI-H522 lung; 85.2% with A549/ATCC NSCLC. In addition, the growth was 89% in the experiment with 786-0 renal, 106% in the experiment on COLO 205 colon and 104% with DU-145 prostate.
`COc1cc(Nc2ccnc(NCCCNc3ccnc4cc(Cl)ccc34)n2)cc(OC)c1`: the growth was 55.8% in the experiment on NCI-H23 lung; 87.6% in the experiment on NCI-H226 lung; 15.2% in the experiment with NCI-H322M lung; 27.4% in the experiment on HOP-62 NSCLC; -44.8% (active) in the experiment with NCI-H522 lung; 11.9% in the experiment with A549/ATCC NSCLC. Further, the growth was -90.9% (active) in the experiment with 786-0 renal, -92.2% (active) with COLO 205 colon and 34.3% in the experiment with DU-145 prostate.
For the compound `COc1cc(-c2cc(/C=C/C(=O)c3ccc(N)cc3)[nH]n2)cc(OC)c1OC`, the growth in the experiment with NCI-H23 lung is 24.6%; in the experiment on NCI-H226 lung, 51.8%; in the experiment on NCI-H322M lung, 11.4%; in the experiment with HOP-62 NSCLC, 23.9%; with NCI-H522 lung it was 10.8%; in the experiment with A549/ATCC NSCLC it was 1.29% (active). The growth was -28.9% (active) with 786-0 renal, -45% (active) in the experiment on COLO 205 colon and 7.2% (active) in the experiment with DU-145 prostate.
On to `O=C(Nc1ccc(CN2CCc3nc4cc(O)c(O)cc4cc32)cc1)c1ccc(Cl)c(Cl)c1`, for which the growth in the experiment with NCI-H23 lung was 105%; in the experiment on NCI-H226 lung it was 78.7%; in the experiment on NCI-H322M lung, 94%; in the experiment with HOP-62 NSCLC, 107%; in the experiment on NCI-H522 lung, 101%; in the experiment on A549/ATCC NSCLC, 111%. The results for the growth in the experiment on 786-0 renal, with COLO 205 colon and with DU-145 prostate were 104%, 99.4% and 104%, respectively.
On to `CCCC1(CC(=O)O)OCCc2c1[nH]c1ccccc21` (stereo unspecified), for which the growth in the experiment on NCI-H23 lung was 93.4%; with NCI-H226 lung it was 98.4%; in the experiment with NCI-H322M lung, 109%; with HOP-62 NSCLC, 107%; in the experiment with NCI-H522 lung, 37.2%; in the experiment with A549/ATCC NSCLC, 99.3%. For the same compound, the growth in the experiment with 786-0 renal is 103%; with COLO 205 colon it was 229%; with DU-145 prostate, 114%.
As to `C#Cc1ccc(-n2c(/C=C/c3ccc(C(F)(F)F)cc3)nc3ncccc3c2=O)cc1`, the growth is 78.4% in the experiment with NCI-H23 lung; -42.7% (active) in the experiment on NCI-H226 lung; 33.7% with NCI-H322M lung; 37.6% in the experiment with HOP-62 NSCLC; 4.27% (active) in the experiment with NCI-H522 lung; 23.6% in the experiment with A549/ATCC NSCLC. Further, the growth was 53% in the experiment with 786-0 renal, 18.6% with COLO 205 colon and 46.2% in the experiment on DU-145 prostate.
For `COc1cccc(NC(=O)c2sc3nc4c(cc3c2N)C(O)CCC4)c1` (stereo unspecified), the growth was 33.1% in the experiment with NCI-H23 lung; 66.9% with NCI-H226 lung; 44.5% in the experiment on NCI-H322M lung; 32.6% with HOP-62 NSCLC; -10.5% (active) with NCI-H522 lung; 22.3% with A549/ATCC NSCLC. Moreover, the growth with 786-0 renal was 43.5%; in the experiment with COLO 205 colon, -7.73% (active); with DU-145 prostate it was -10.9% (active).
Consider `CCN(CC)CCSCCN(CC)CC`, for which the growth with NCI-H23 lung was 102%; in the experiment on NCI-H226 lung it was 101%; in the experiment on NCI-H322M lung, 109%; with HOP-62 NSCLC, 108%; in the experiment with NCI-H522 lung, 84.1%; in the experiment with A549/ATCC NSCLC it was 103%. Also, the growth in the experiment with 786-0 renal was 102%; in the experiment on COLO 205 colon, 106%; in the experiment with DU-145 prostate, 109%.
Regarding `Nc1ncn(C2OC(CO)C(O)C2O)c(=O)n1` (stereo unspecified), the growth with NCI-H23 lung was 30.3%; with NCI-H226 lung, 29%; in the experiment on NCI-H322M lung it was -0.0643% (active); in the experiment on HOP-62 NSCLC, -23% (active); in the experiment with NCI-H522 lung it was -12.7% (active); in the experiment on A549/ATCC NSCLC, 20.7%. The growth was 12.2% in the experiment on 786-0 renal, 2.62% (active) with COLO 205 colon and -9.86% (active) in the experiment with DU-145 prostate.
Turning to `COc1ccc(/C(=C2\O[C@@H]([C@H]3COC(C)(C)O3)[C@H]3OC(C)(C)O[C@@H]23)c2cc(OC)c(OC)c(OC)c2)cc1O`, the growth was 72.3% with NCI-H23 lung; 108% with NCI-H226 lung; 34.8% in the experiment on NCI-H322M lung; 48.5% with HOP-62 NSCLC; 43.4% in the experiment on NCI-H522 lung; 84.2% with A549/ATCC NSCLC. Also, the growth in the experiment with 786-0 renal was 101%; in the experiment with COLO 205 colon it was 121%; in the experiment with DU-145 prostate, 34.8%.
Regarding `COc1cc(C(=C2O[C@@H]([C@H]3COC(C)(C)O3)[C@H]3OC(C)(C)O[C@@H]23)c2cc(OC)c(OC)c(OC)c2)cc(OC)c1OC`, the growth in the experiment with NCI-H23 lung is 95.2%; in the experiment with NCI-H226 lung it was 94.4%; in the experiment on NCI-H322M lung it was 103%; in the experiment on HOP-62 NSCLC, 104%; with NCI-H522 lung, 106%; in the experiment on A549/ATCC NSCLC, 106%. Also, the growth with 786-0 renal is 97.2%; with COLO 205 colon, 117%; in the experiment with DU-145 prostate it was 112%.
As to `Clc1cccc(-c2nc(-c3cccs3)no2)c1`, the growth in the experiment on NCI-H23 lung was 92.8%; in the experiment with NCI-H226 lung, 100%; with NCI-H322M lung, 114%; with HOP-62 NSCLC, 97.8%; in the experiment with NCI-H522 lung it was 92%; in the experiment on A549/ATCC NSCLC it was 94.1%. The growth in the experiment with 786-0 renal is 99.6%; in the experiment on COLO 205 colon, 114%; in the experiment on DU-145 prostate it was 120%.
On to `Cc1ccc2oc3nc(C)c(C(=O)NCc4ccccc4)cc3c(=O)c2c1`, for which the growth was 83.8% in the experiment on NCI-H23 lung; 104% in the experiment with NCI-H226 lung; 76.8% with NCI-H322M lung; 100% with HOP-62 NSCLC; 76.7% in the experiment on NCI-H522 lung; 73.5% in the experiment with A549/ATCC NSCLC. Also, the growth is 55.6% with 786-0 renal, 23.8% in the experiment with COLO 205 colon and 86.9% with DU-145 prostate.
